# Source: PubChem BioAssay (Broad Institute)
# ALR H2O2 inh: inhibitors of human sulfhydryl oxidase ALR | purified ALR, DTT oxidation, H2O2 HRP-luminol luminescence | 290,000 compounds, 3.8% hits | P55789 | AID 485317 | inhibition, % (no concentration beside the values);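 active means mean replicate inhibition above about 79%, with every replicate also reaching it, limit read from the data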
# Casp6 inh: blocks human caspase-6 cleavage activity. P55212. purified caspase-6, Z-VEID-R110 cleavage fluorescence. inhibition, % at 12.5 µM. 350,000 compounds, 0.53% hits;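 active means mean inhibition across replicates at least about 35%, with every replicate also reaching that limit, limit read from the data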
# N-glyco inh: N-linked glycosylation inhibition; D54 ERlucT glycosylation luciferase reporter, 24 h; percent of 100 nM tunicamycin response; reporter increase, % at 12.5 µM; 360,000 compounds, 0.23% hits;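 active means mean luciferase reporter signal, scaled so untreated is 0 and the glycosylation-blocking control 100, at or above a set limit in every replicate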;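 further: luciferase carries N-glycosylation sites so blocking glycosylation raises the light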
# NSD2 inh: NSD2 (human) methyltransferase inhibition | O96028 | NSD2 peptide methylation, AlphaScreen, 120 min | inhibition, % at 12.5 µM | 310,000 compounds, 0.54% hits; in the data active means inhibition above about 50%
# CDK5 p35 inh: blocks human CDK5/p35 kinase activity; 330,000 compounds, 0.01% hits; inhibition, % at 10 µM; Recombinant CDK5/p35, ADP-Glo luminescence, 60 min; AID 488839; Q00535+Q15078;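 active means highest replicate inhibition of at least 50% and at least 75% of replicates reaching 50%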
# Target sequence (Q00535 whole entry, looked up): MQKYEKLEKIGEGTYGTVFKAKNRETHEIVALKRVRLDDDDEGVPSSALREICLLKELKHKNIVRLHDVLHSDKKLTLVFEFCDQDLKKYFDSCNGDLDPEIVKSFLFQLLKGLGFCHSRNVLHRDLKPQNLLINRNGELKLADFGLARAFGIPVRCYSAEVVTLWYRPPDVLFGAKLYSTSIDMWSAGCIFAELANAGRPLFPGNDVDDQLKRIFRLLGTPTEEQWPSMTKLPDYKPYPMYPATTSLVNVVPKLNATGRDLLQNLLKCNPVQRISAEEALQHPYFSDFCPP
# Target sequence (Q15078 whole entry, looked up): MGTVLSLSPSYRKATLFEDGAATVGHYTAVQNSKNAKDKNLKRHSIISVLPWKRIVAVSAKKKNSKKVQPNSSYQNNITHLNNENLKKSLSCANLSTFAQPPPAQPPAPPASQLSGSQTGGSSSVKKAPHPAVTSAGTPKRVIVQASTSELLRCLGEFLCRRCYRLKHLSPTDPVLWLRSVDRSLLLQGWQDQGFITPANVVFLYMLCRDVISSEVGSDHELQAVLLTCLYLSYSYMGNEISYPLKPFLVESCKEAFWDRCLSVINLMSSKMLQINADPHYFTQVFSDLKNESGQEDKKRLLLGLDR
# SUMO Mot1 rescue: blocks SUMOylation pathway, rescuing yeast Mot1-301 growth | S. cerevisiae Mot1-301 growth rescue, ATP luminescence, 38.5C; percent above DMSO median, 100 means doubled | growth rescue, % at 18.8 µM | 320,000 compounds, 1% hits;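 active means every valid replicate shows activation above 250% relative to neutral control wells; inactive means the rest, any valid replicate at or below 250%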
# A number is an active result; 0 = inactive; - = not tested or not shown. A selection: hits, their analogues and other compounds. The true share with any hit is near 3.9%.
SMILES,ALR H2O2 inh,Casp6 inh,N-glyco inh,NSD2 inh,CDK5 p35 inh,SUMO Mot1 rescue
COc1ccc(NC2CCCN(C(=O)c3ccc(C)nc3)C2)cc1 (centres undefined),99,0,0,0,0,0
COc1cccc(NC(=O)N(C)C[C@@H]2Oc3ncc(C4=CCCCC4)cc3C(=O)N([C@H](C)CO)C[C@H]2C)c1,-,0,-,-,-,-
Cc1noc(C)c1NC(=O)Nc1ccc2c(c1)CC(=O)N([C@@H](C)CO)C[C@@H](C)[C@H](CN(C)Cc1ccc(C(=O)O)cc1)O2,-,0,-,-,-,-
Cc1occc1C(=O)N/N=C/C=C/c1ccccc1,0,0,0,0,0,-
CCOc1ccc(CNc2ccc(CNc3ncn[nH]3)cc2)cc1,0,0,0,0,0,342.1
CC1=CC(=Nc2c(C)n(C)n(-c3ccccc3)c2=O)C=C(C)C1=O,99,0,0,0,0,0
COc1cc(/C=C2/NC(=O)NC2=O)ccc1OCC(=O)Nc1ccc(F)cc1,0,0,0,0,0,0
Cc1c(/C=N/NC(=O)C(C)(C)Oc2ccc(Cl)cc2)cnn1C,0,-,0,0,0,0
COc1cc(CNc2ncc(-c3ccc(Cl)cc3)n2C)cc(OC)c1OC,95,0,0,0,0,0
COc1cc2c(cc1O)CCN(C(=O)CSc1nncn1C)[C@@H]2C,82,0,0,-,0,0
CN(CC(=O)Nc1cccc2ccccc12)C(=O)c1ccc(NC(=O)CC#N)cc1,94,0,0,0,0,0
Cc1ccc2nc3c(c(C(=O)O)c2c1)CCC3,0,0,0,0,0,0
CCS(=O)(=O)N1CCN=C1SCc1cccc(F)c1,0,0,0,0,0,0
C[C@H](CO)N1C[C@H](C)[C@@H](CN(C)C(=O)CCC(F)(F)F)OCCCC[C@H](C)Oc2ccc(NS(C)(=O)=O)cc2C1=O,-,0,-,-,-,-
CCCC#Cc1cnc2c(c1)C(=O)N([C@H](C)CO)C[C@H](C)[C@@H](CN(C)C(=O)NC1CCCC1)O2,-,0,-,-,-,-
CC(=O)Nc1ccc(SCC(=O)Nc2ccc3c(c2)OCCO3)cc1,98,0,0,0,0,0
CN1CCN(C(c2ccc(Cl)cc2)c2cc(Cl)c3cccnc3c2O)CC1 (centres undefined),0,0,33.3,0,0,0
C/C(=N\NC(=S)Nc1ccc(F)cc1)C1CC1,98.0,-,0,0,0,0
COc1cc(SC#N)ccc1N=Cc1c(C)[nH]n(-c2cccc3ccccc23)c1=O,98.8,-,-,-,-,0
Cc1cc(C)cc(C(=O)NCC(=O)N2CCC3(CC2)NCCc2[nH]cnc23)c1,0,0,0,0,0,0
CCOc1cc(CNc2ccc(N3CCN(C(C)=O)CC3)cc2)cc(Br)c1OC,-,-,0,0,0,-
COc1ccc(N2CCN(C(=O)NCc3ccc(OC)c(OC)c3)CC2)cc1,89,0,0,0,0,0
CC(C)NC(=O)Nc1ccc2c(c1)CC(=O)N([C@H](C)CO)C[C@@H](C)[C@H](CN(C)CC1CCCCC1)O2,-,0,-,-,-,-
Cc1nn(C)c(Sc2ccccc2N)c1[N+](=O)[O-],98,0,0,0,0,0
Cc1cc(C)cc(Oc2ccc(N)cc2)c1,98,-,0,0,0,0
SMILES,ALR H2O2 inh,Casp6 inh,N-glyco inh,NSD2 inh,CDK5 p35 inh,SUMO Mot1 rescue
CC(NC(=O)CCNC(=O)N1CCn2c1nc1ccccc12)c1ccccc1 (centres undefined),97,0,0,0,0,0
C[C@@H]1CN([C@@H](C)CO)C(=O)c2cc(NC(=O)CCC(F)(F)F)ccc2O[C@H]1CN(C)CC1CCCCC1,-,0,-,-,-,-
CCc1noc(C)c1C(=O)Nc1ccccc1N1CCOCC1,0,0,0,0,0,0
COc1cc(C(=S)N2CCN(c3ccccc3Cl)CC2)cc(O)c1O,99,0,0,-,0,-
O=C(CN(CCc1ccccc1)S(=O)(=O)c1ccccc1)N1CCOCC1,-,-,-,0,-,-
NCCN1CCN(CC(=O)N2c3ccccc3C(=O)Nc3cccnc32)CC1,-,0,0,-,0,0
Cc1ccc(N/C=C/C(=O)C(C)(C)C)c(O)c1,83.3,0,0,0,0,0
CNC[C@@H]1Oc2cc(-c3ccccc3F)ccc2S(=O)(=O)N([C@H](C)CO)C[C@H]1C,-,0,-,-,-,-
CCCNC(=O)N1[C@@H](C#N)[C@@H](c2ccc(C#Cc3ccc(F)cc3)cc2)[C@@H]1CO,-,0,-,-,-,-
COCCNC(=O)/C(C#N)=C/c1cc(Br)c(O)c(OC)c1,82.9,0,0,0,0,0
CCC(C)NC(=O)C1(O)c2ccccc2NC(=O)N1c1ccc(C)c(C)c1 (centres undefined),0,0,0,0,0,0
Cc1cc(NS(=O)(=O)c2ccccc2)cc(Cl)c1O,98.7,-,0,0,0,0
CCc1ccc([C@@H]2CC=C(C(=O)O)[C@H](c3ccc(Br)cc3)N2S(=O)(=O)c2ccc(C)cc2)cc1,-,0,0,-,0,300
C[C@@H]1CN([C@H](C)CO)C(=O)Cc2cc(NC(=O)Cc3ccccc3)ccc2O[C@@H]1CN(C)Cc1ccc2c(c1)OCO2,-,0,-,-,-,-
O=C(N/N=C/c1c(O)n(-c2ccc(Cl)cn2)c(=O)c2ccccc12)c1ccncc1,80,-,0,0,0,0
Cc1ccc(NNC(=O)c2ccno2)c(C)c1,99.2,0,0,0,0,0
COc1ccc2c3c([nH]c2c1)[C@H](CO)N(C(=O)Nc1ccc(F)cc1)CC31CN(C(=O)c2ccccn2)C1,-,0,-,-,-,-
Oc1ccc(Oc2ncc(Cl)cc2Cl)cc1,99,-,0,0,0,0
CO[C@H]1CN(C)C(=O)c2cc(NS(C)(=O)=O)ccc2OC[C@H](C)N(S(C)(=O)=O)C[C@@H]1C,-,0,-,-,-,-
CC/C(=N\O)c1ccc(OC)c(OC)c1,0,-,0,0,0,0
Cc1ccc(CN(C)C(=O)COC(=O)CSc2ccc([N+](=O)[O-])cc2)cc1,0,0,0,0,0,0
COc1ccc(NC(=O)C2CCN(S(C)(=O)=O)CC2)cc1Cl,0,-,0,0,0,325
Cc1nn(C)c(N)c1[N+](=O)[O-],0,0,0,0,0,0
O=C(CSc1c2c(nc3cc(Cl)ccc13)CCCC2)NCCCN1CCOCC1,97,0,0,0,0,0
COc1cc(/C=N/Nc2nc3ccccc3o2)cc(OC)c1O,99,-,0,0,0,0
C[C@@H]1CN([C@H](C)CO)S(=O)(=O)c2ccc(C#CC3CC3)cc2O[C@H]1CN(C)Cc1ccc(F)cc1,-,0,-,-,-,-
O=C1OC(c2ccc(Br)cc2)=N/C1=C\c1ccco1,0,0,0,0,0,0
